About 2,400 (1.1%) of roughly 220,000 compounds were called active. Many of the other results were omitted from the sample, so actives are more common in it than they were. Unmarked numbers belong to inactive results.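 Rule for the calls: active = inhibition above a per-campaign cutoff, the mean inhibition of all tested compounds plus 3 SD (cut at about 27% in these data); inactive = the rest.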
Assay: growth loss in parental Ba/F3 cells – cell-based, murine pro-B, CellTiter-Glo luminescence, counter-screen for JAK2V617F inhibitor project (AID 1486);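 note: 0% = DMSO wells and 100% = JAK Inhibitor I control wells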
Details: Ba/F3 parental viability, CellTiter-Glo ATP luminescence; at 5.6 µM; active compounds read high
COc1ccc(C2C=C(c3ccc(Br)cc3)Nc3nc(NS(C)(=O)=O)nn32)cc1 (stereo not drawn) gave an inhibition of -0.92%.
Molecule Cc1ccc(OCC(=O)N/N=C/c2ccncc2)cc1 has an inhibition of -0.78%.
For COc1cc(OC)nc(S(C)(=O)=O)n1, the inhibition was -0.84%.
CSCCNCc1cn(-c2ccc(F)cc2F)nc1-c1ccccc1C showed an inhibition of 5.07%.
c1cnn(-c2cc(N3CCOCC3)ncn2)c1 gave an inhibition of 5.98%.
In the case of O=C(Nc1ccc2c(c1)OCCO2)c1cnccn1, the inhibition is reported as 4.31%.
For COc1ccccc1C1C2=C(COC2=O)Nc2cc3c(cc21)OCO3 (stereo not drawn), the inhibition was 80.4% (active).
With CC(NC(=O)c1cccc2ccccc12)c1ccc2c(c1)CCCC2 (stereo not drawn) the inhibition was 46.5% (active).
COc1ccccc1NC1=NC2(CCCC2)N=C(N)N1 showed an inhibition of 10.5%.
CCc1ccc(Oc2nc([N+](=O)[O-])nn2C)cc1 gave an inhibition of -0.05%.
CN1CCc2nc(SC(C(=O)O)c3ccccc3)c(C#N)c(-c3cccs3)c2C1 (stereo not drawn) showed an inhibition of -0.18%.
In the case of CC[C@H]1CN2CCc3cc(OC)c(OC)cc3[C@@H]2C[C@@H]1C[C@H]1NCCc2cc(OC)c(OC)cc21, the inhibition is reported as 100% (active).
With Cc1ccc(C)c2[nH]c(=O)c(CCNC(=O)c3cccs3)cc12 the inhibition was 6.4%.
Molecule Cc1cc(/C=N/Nc2ccc([N+](=O)[O-])cn2)c(C)n1-c1cccc(C(=O)O)c1 has an inhibition of -1.49%.
Work on S=c1ccc2ccccc2[nH]1 yielded an inhibition of 2.2%.
CCOn1c(SC(C)C)nc2ccccc2c1=O gave an inhibition of 3.34%.
With O=C(COC(=O)c1cc(=O)[nH]c2ccccc12)Nc1nc(-c2cccc(Br)c2)cs1 the inhibition was 3.32%.
For O=C(/C=C/Sc1ncn[nH]1)c1ccc(Cl)cc1, the inhibition was 59.2% (active).
For COC(=O)c1cc(NC(=O)c2ccco2)ccc1N1CCOCC1, the inhibition was 1.48%.
In the case of CCCOC(=O)c1[nH]c2c(c1C)C(=O)CC(c1cc(OC)c(OC)c(OC)c1)C2 (stereo not drawn), the inhibition is reported as 41.3% (active).
In the case of Cc1cccc(NC(=O)COc2ccccc2C)n1, the inhibition is reported as 83.3% (active).
O=C(Nc1ccc(CSc2ccccc2)cc1)c1ccc(CN2CCOCC2)cc1 showed an inhibition of 6.68%.
Cc1cc(N2CCN(Cc3ccc4c(c3)OCO4)CC2)n2ncnc2n1 gave an inhibition of 8.83%.
For O=C1CCCC(O)=C1C=NCCc1ccccc1, the inhibition was 42.9% (active).
With CN(CC(=O)Nc1cccc(F)c1)CC(=O)Nc1cccc([N+](=O)[O-])c1 the inhibition was 3.37%.
For Clc1ccc(C[n+]2cc(-c3ccccc3)n3c2CCC3)cc1, the inhibition was 63.7% (active).
For COc1ccc(Cn2c(=O)cc(C)[nH]c2=S)cc1, the inhibition was 9.89%.
In the case of O=C1N/C(=C/c2cccn2-c2ccccc2)C(=O)N1c1cccc(Cl)c1, the inhibition is reported as 52.5% (active).
Work on Cc1ccc(C2NC(C(=O)O)CS2)cc1 (stereo not drawn) yielded an inhibition of 4.83%.
COc1ccccc1N1CC(C(=O)Nc2ccc(S(=O)(=O)N3CCOCC3)cc2)CC1=O (stereo not drawn) gave an inhibition of 2.78%.
CC1(C)CC(=O)C(C=NCCC2=CCCCC2)=C(O)C1 gave an inhibition of 6.01%.
CCOC(=O)CN1C(=O)N[C@@H](c2ccc(Br)cc2)C(C(C)=O)=C1C showed an inhibition of 3.53%.
COc1ccc(-n2cc(CNC3CCOCC3)c(-c3cccc(F)c3)n2)cc1 showed an inhibition of 5.7%.
For COc1ccc2nc(Nc3nc4ccc(NC(C)=O)cc4s3)sc2c1, the inhibition was 1.76%.
Cc1cc(OCCN2CCCC2)ccc1C(C)C showed an inhibition of 1.72%.
COc1ccc(-n2nnnc2SCC(=O)NCc2cccs2)cc1 showed an inhibition of 7.65%.
CCOC(=O)c1cc(-c2ccc(F)cc2)n(CC(=O)NCc2ccccn2)c1C gave an inhibition of 5.17%.
For COc1cccc(-n2c(SCC(=O)c3c[nH]c4ccccc34)nc3ccccc3c2=O)c1, the inhibition was 3.88%.
With O=C(CSc1nnc(-c2cccs2)n1-c1ccccc1)NCc1ccco1 the inhibition was 1.12%.
With CCOc1ccc(N2C(=O)CN(c3cccc4ccccc34)C2=S)cc1 the inhibition was 80.4% (active).
Molecule O=C1NC(c2ccc(-c3ccccc3[N+](=O)[O-])o2)C(C(=O)c2ccc(Cl)cc2)C(O)(C(F)(F)F)N1 (stereo not drawn) has an inhibition of 6.99%.
For O=C(C[n+]1cc(-c2ccc(Cl)c(Cl)c2)n2c1CCC2)c1cccs1, the inhibition was 10.5%.
Molecule COc1ccccc1-c1nc(C#N)c(N2CCC(C(N)=O)CC2)o1 has an inhibition of 1.59%.
For O=C(CSc1nnc(-c2c[nH]c3ccccc23)n1-c1ccc(F)cc1)NCc1ccco1, the inhibition was 93.5% (active).
CNC(=O)c1csc(Cc2c(Cl)sc3ccc(Cl)cc23)n1 gave an inhibition of -0.25%.
In the case of CC(C)NC(=S)N1CCN(C(c2ccccc2)c2ccccc2)CC1, the inhibition is reported as 5.27%.
With O=C(NNc1ccccn1)c1ccc(Cl)nc1 the inhibition was 3.58%.
For CCOC(=O)C1=C(c2ccc(OC)cc2)C(=O)c2ccccc2C1=O, the inhibition was 29.1% (active).
In the case of Cc1cc(NC(=O)CSc2nc3cc(Cl)ccc3c(=O)n2Cc2ccco2)no1, the inhibition is reported as 8.02%.
With Cc1ccccc1CS(=O)(=O)CC1(O)CCN(C(=O)c2cccc(C(F)(F)F)c2)CC1 the inhibition was -1.41%.
COc1cc(C2CC(=O)c3cnc(NC(C)=O)nc3C2)cc(OC)c1OC (stereo not drawn) showed an inhibition of 2.9%.
Molecule COC(=O)c1ccc(NC(=S)Nc2cccc(C)n2)cc1 has an inhibition of -3.59%.
With Cc1ccc(-c2nn(-c3ccccc3)cc2CN(Cc2ccccc2)C(=O)CCC(=O)O)o1 the inhibition was 6.11%.
Molecule O=C1CCCCC1C(=O)c1ccccc1 (stereo not drawn) has an inhibition of 0.06%.
In the case of COC(=O)COc1cccc2c(=O)n(CC(=O)NCCc3ccc(OC)c(OC)c3)ccc12, the inhibition is reported as -0.48%.
In the case of CCNC(=O)c1sccc1-n1cccc1, the inhibition is reported as 2.59%.
Work on CCn1c(SCC(=O)Nc2ccc(C)cc2)nc2nc3c(cc2c1=O)CCCC3 yielded an inhibition of 1.35%.
In the case of Cc1cc(OCCN2CCCC2)cc(C(C)C)c1, the inhibition is reported as 93.8% (active).
O=C(Nn1c(SCc2ccc([N+](=O)[O-])cc2)nc2ccccc2c1=O)c1ccc(F)cc1 showed an inhibition of -1.55%.
In the case of COc1ccc(-c2nn(C)c(=O)c3ccccc23)cc1NC(=O)COc1ccccc1, the inhibition is reported as -0.19%.
For CCOC(=O)C1(S(=O)(=O)c2ccccc2)CCN(Cc2ccccc2)CC1, the inhibition was 8.01%.
In the case of CCOC(=O)C1=C(C)NC(=S)NC1c1cccs1 (stereo not drawn), the inhibition is reported as 3.93%.
Molecule COc1ccc(C(=O)C[n+]2ccc(C)cc2)cc1 has an inhibition of 2.06%.
For Oc1ccc2ccccc2c1N=Nc1nccs1, the inhibition was 101% (active).
In the case of CC1(C)CC(CNCCC(c2ccc(F)cc2)c2ccco2)CCO1 (stereo not drawn), the inhibition is reported as 4.73%.
In the case of CCOC(=O)c1[nH]c2c(c1-c1ccccc1)C(=O)CC(c1ccc(Cl)cc1)C2 (stereo not drawn), the inhibition is reported as 8.29%.
Work on CC1CCN(C(=O)c2ccc(S(=O)(=O)Cc3cc(F)ccc3F)c([N+](=O)[O-])c2)CC1 yielded an inhibition of 2.51%.
For CC1(C)CCSC(/C=C/c2ccccc2)=N1, the inhibition was -2.99%.
With COc1ccc(Cl)cc1NC(=O)C(C)N1CCc2ccccc21 (stereo not drawn) the inhibition was 4.67%.
For CCOC(=O)c1[nH]c2c(c1C)C(=O)CC(c1ccc(N(C)C)cc1)C2 (stereo not drawn), the inhibition was 4.47%.
With COc1ccc(Nc2cc(=O)oc3ccccc23)cc1 the inhibition was 50.9% (active).
For c1ccc(-n2ncc3c2ncn2c(C4CCCCC4)nnc32)cc1, the inhibition was 97.5% (active).
For Cc1cc(C)c2nc(-c3cccnc3)cc(C(=O)Nc3ccc(S(=O)(=O)Nc4onc(C)c4C)cc3)c2c1, the inhibition was 8.53%.
For COc1ccc(-n2c(SCC(=O)NCc3ccco3)nnc2-c2c[nH]c3ccccc23)cc1, the inhibition was 7.39%.
Molecule COc1ccc(-c2cc(C(F)(F)F)nc(SCC(=O)Nc3ccc4c(c3)OCO4)n2)cc1OC has an inhibition of 6.51%.
CS(=O)(=O)Nc1cccc(-c2cn3ccccc3n2)c1 gave an inhibition of 7.16%.
For CCOc1cccc(NC(=O)Cn2nc(-c3ccc4c(c3)OCCO4)ccc2=O)c1, the inhibition was 1.09%.
For CCOC(=O)c1ccc(NC(=S)N2CCCC2)cc1, the inhibition was 0.86%.
O=C(Nc1cccc(F)c1)c1ccc(S(=O)(=O)N2CCCC2)cc1 gave an inhibition of 7.79%.
COc1ccc(C(=O)C2CCCN(C(=O)c3cnsn3)C2)c(C)c1 (stereo not drawn) showed an inhibition of -0.94%.
COc1ccc(C2CC(=O)Nc3cc(C)c(C)cc32)c(OC)c1OC (stereo not drawn) gave an inhibition of 3.54%.
For Cc1ccc(-c2noc(CN3CCN(Cc4ccccc4)CC3)n2)cc1, the inhibition was 3.84%.
CCCOc1ccc(NC(=O)C2OC3OC(C)(C)OC3C3OC(C)(C)OC23)cc1 (stereo not drawn) showed an inhibition of 4.19%.
In the case of COC(=O)C(C)Sc1nc2c(c(=O)n(C)c(=O)n2C)n1Cc1cccc(C)c1 (stereo not drawn), the inhibition is reported as 4%.
O=C(COc1ccccc1F)NNC(=O)c1ccc(N2CCCCC2)c([N+](=O)[O-])c1 gave an inhibition of 2.6%.
For COC(=O)COc1cccc2c(=O)n(CC(=O)NCc3ccccc3)ccc12, the inhibition was 44.3% (active).
Work on O=C(Cn1cnc2ccccc21)N/N=C/c1ccco1 yielded an inhibition of 1.87%.
In the case of CN(C)CCCNC(=O)/C=C/c1ccc(OCc2c(F)cccc2Cl)cc1, the inhibition is reported as 7.63%.
In the case of COc1ccc(-c2csc(Cc3nc(O)cs3)n2)cc1, the inhibition is reported as 2.47%.
With Cc1ccc(-n2c(C)cc(/C=N/Nc3ccc([N+](=O)[O-])cn3)c2C)c(C)c1 the inhibition was 50.2% (active).
CCOC(=O)C1CCN(c2ncnc3c2oc2ccc(Br)cc23)CC1 showed an inhibition of 6.89%.
Fc1ccc2[nH]c3c(N4CCSCC4)ncnc3c2c1 showed an inhibition of 2.75%.
O=c1[nH]c2cccnc2n(CCNc2ncc(C(F)(F)F)cc2Cl)c1=O showed an inhibition of 3.7%.

Source: PubChem BioAssay AID1486 (The Scripps Research Institute Molecular Screening Center, 2009)
